# From PubChem BioAssay
# Calls of active or inactive are those of the source. The rule behind the calls is not given here.
# Assay: inhibitors of hydroxyurea-induced Chk1 phosphorylation, primary screen, imaging, HeLa, phospho-Chk1 antibody, percent positive cells (AID 1186)
# Settings: hydroxyurea-induced phospho-Chk1 immunofluorescence imaging, higher = more signal
row,SMILES,z-score
1,[N-]=[N+]=NCc1ccccc1C[C@]1(C(=O)NCc2ccccc2)COC(c2ccc(OCCCO)cc2)=N1,-0.403 (inactive)
2,COc1ccc([Si](C)(C)[C@H]2[C@H](CC(=O)N(CCO)Cc3ccccc3)O[C@@]3(C(=O)N(Cc4cccc(N5C(=O)c6cccc7cccc5c67)c4)c4ccccc43)[C@@H]2C)cc1,-1.31 (inactive)
3,Cc1ccc(S[C@]2(C(=O)NCC(F)(F)F)CC(=O)N(C3Cc4ccccc4C3)[C@@H]2c2ccc(CO)cc2I)cc1,0.0501 (inactive)
4,O=[N+]([O-])c1ccc(C[n+]2ccc(CCCO)cc2)o1,-0.0644 (inactive)
5,CCCCC(=C=CC[C@H](O)c1ccccc1OCCO)C[C@H](O)c1cc(Cl)cc(Cl)c1O,0.0899 (inactive)
6,CCCNC(=O)[C@@]1(C)c2ccccc2C(=O)N(Cc2ccc(OC(F)(F)F)cc2)[C@H]1c1ccc(CO)cc1,-0.374 (inactive)
7,COc1ccc(C(O)C2C=CC3C(=O)N(c4ccccc4)C(=O)C3N2Nc2ccccc2)c2ccccc12 (stereo not drawn),-0.0153 (inactive)
8,CC(C)(C)OC(=O)CC[C@]1(C(=O)NCC(O)CO)N=C(c2ccc(OCCCO)cc2)O[C@H]1c1ccccc1CN=[N+]=[N-] (stereo partly drawn),-0.029 (inactive)
9,CCOC(=O)C=Cc1cccc(OC)c1O,-1.68 (inactive)
10,C=CCN1C(=O)[C@]2(Cc3ccccc31)N=C(c1ccc(OCCCO)cc1)O[C@@H]2c1ccccc1,-0.149 (inactive)
11,C=CC[C@@]1(C(N)=O)N=C(c2ccc(OCCCO)cc2)O[C@@H]1c1ccccc1N=[N+]=[N-],-0.0626 (inactive)
12,C=CCC(OC(C)=O)[C@@H]1[C@@H](N(Cc2cc3ccccc3o2)C(=O)c2cccc3ccccc23)c2cc(OCCCO)ccc2N1C(=O)Cc1ccc(OC)cc1 (stereo partly drawn),0.821 (inactive)
13,O=C1C2C=CC(C(O)c3ccc(-c4ccccc4)s3)N(Nc3ccccc3F)C2C(=O)N1c1ccccc1 (stereo not drawn),0.184 (inactive)
14,C=CC[C@@]1(C(=O)OC)N=C(c2ccc(OCCCO)cc2)O[C@@H]1c1ccccc1CN=[N+]=[N-],-1.07 (inactive)
15,O=C1C2C=CC(C(O)C3CC=CCC3)N(n3cnnc3)C2C(=O)N1Cc1ccccc1 (stereo not drawn),0.518 (inactive)
16,CN(C)CCCC[C@@H]1NC(=O)[C@@H]2C[C@H](C(=O)NCCCCCN)[C@H](c3ccc(O)cc3)N2C1=O,-0.538 (inactive)
17,CCOC(=O)C1=C[C@@H](C(C)(C)C)N(S(=O)(=O)c2ccc(C)cc2)[C@H]1c1ccc(Cl)c(Cl)c1,-0.0683 (inactive)
18,C=CCN1C(=O)[C@@]2(O[C@@H](CCO)[C@H]([Si](C)(C)c3ccc(OC)cc3)[C@H]2C)c2cc(NC(C)=O)ccc21,-0.0604 (inactive)
19,CCN(CC)c1ccc(N2CC=CC34O[C@@H]5/C=C\CCC(C)OC(=O)C5[C@H]3C(=O)N(CCCCCCO)[C@@H]4C2=O)cc1 (stereo partly drawn),-0.632 (inactive)
20,[N-]=[N+]=NCc1ccccc1C[C@]1(C(N)=O)N=C(c2ccc(OCCCO)cc2)O[C@H]1c1ccccc1N=[N+]=[N-],-0.118 (inactive)
21,COCCOC(=O)N1C(=O)[C@@]2(c3cc(C#CC4=CCCCC4)ccc31)[C@H](C(=O)N1CCN(c3ncccn3)CC1)[C@H]1C(=O)O[C@H](c3ccccc3)[C@H](c3ccccc3)N1[C@@H]2c1ccc(OCCO)cc1,0.0924 (inactive)
22,Cc1ccc(S[C@]2(C(=O)NCC(C)C)CC(=O)N(Cc3ccccc3)[C@@H]2c2ccc(CO)cc2)cc1,0.306 (inactive)
23,O=C1c2ccccc2[C@](Cc2ccccc2I)(C(=O)O)[C@H](c2ccc(CO)cc2)N1Cc1ccccc1C(F)(F)F,-0.344 (inactive)
24,C=C(C)[C@@H]1CC=C(C(O)C2C=CC3C(=O)N(Cc4ccccc4)C(=O)C3N2n2cnnc2)CC1 (stereo partly drawn),-0.0789 (inactive)
25,C=CCNC(=O)[C@@H]1[C@H]2C(=O)O[C@H](c3ccccc3)[C@H](c3ccccc3)N2[C@H](c2ccccc2OCCO)[C@@]12C(=O)N(C(=O)OCCOC)c1ccc(C#CCC(C(=O)OC)C(=O)OC)cc12,0.071 (inactive)
26,CCCC[C@H]1OB(O)C[C@H]2C1=C(COc1ccccc1)C[C@H]1C(=O)N(Cc3ccccc3)C(=O)[C@H]12,0.0918 (inactive)
27,CC(C)C(O)C1C=CC2C(=O)N(C)C(=O)C2N1N1CCCCC1 (stereo not drawn),0.604 (inactive)
28,CCN(CC)c1ccc(N2CC=CC34O[C@@H]5/C=C\CCCOC(=O)C5[C@H]3C(=O)N(CCCO)[C@@H]4C2=O)cc1 (stereo partly drawn),-0.343 (inactive)
